Reference: PubChem BioAssay (Tox21)
Inconclusive results are not listed. A call without a number means that no potency is given here. Active and inactive are the calls of the source. Calls come from the whole dose curve; as a rule, active = well fitted inhibition curve with a large enough effect in the signal ratio in the repeat runs, with a control signal flat; inconclusive = weak or mixed curves, or effect the other way; inactive = flat fitted curve, though single readings scatter; the % refers to the signal ratio.

Molecular target: D(2) dopamine receptor (Homo sapiens) (UniProt P14416)
Experiment: Dopamine D2 receptor (DRD2) small molecule antagonists, cell-based qHTS assay (AID 1963595)
Conditions: HEK293-DRD2 cAMP HTRF antagonist mode; series mostly up to 92.4 µM; activity change, negative = inhibition: at the top concentration
From the text: National Center for Advancing Translational Sciences [NCATS]
Division of Preclinical Innovation [DPI]
U.S. Environmental Protection Agency [EPA]
National Institutes of Environmental Health Sciences [NIEHS]
National Toxicology Program [NTP]
U.S. Food and Drug Administration [FDA]
DRD2 is the D2 subtype of the dopamine receptor, which is coupled to Gi subtype of G protein-coupled receptor. This G protein-coupled receptor inhibits adenylyl cyclase activity. The DRD2-HEK293 cell line stably expressing D2 dopamine receptor can be used for screening agonists and antagonists of interactions between D2 and its ligands. The Hek293-DRD2 cAMP assay is based on HTRF technology. It measures changes of cAMP accumulation in response to Gi coupled GPCR activation or inhibition.
Tox21 Assay Protocol Summary:
DRD2-Hek293 cells were dispensed at 600 cells/3uL/well in 1536-well white plates using a Multidrop Dispenser. After the assay plates were incubated at a 37 C/5% CO2 incubator for 24 h, 1 uL of Ro20-1724 at final concentration of 0.1 mM was transferred to the assay plate by a Flying Reagent Dispenser. Following Ro20-1724 addition, 23 nL of compound dissolved in DMSO, positive controls or DMSO only was added to the assay plates via Wako pintool station. The assay plates were incubated at room temperature for 10 min. Next, 1 uL of mixture of NKH477 (final concentration at 200 nM) and quinpirole (final concentration at 12 nM) was added into the plates. After the assay plates were incubated at room temperature for an additional 30 min, 2.5 ul/well of cAMP-d2 and 2.5 ul/well of anti-cAMP-cryptate were added respectively into the assay plates using a Flying Reagent Dispenser. The plates were incubated at room temperature for 1 h. The fluorescence intensity in the plates was measured at 340 nm excitation and 665 & 620 nm emission by an Envision plate reader.

D(2) dopamine receptor (Homo sapiens), sequence (P14416 whole entry, looked up): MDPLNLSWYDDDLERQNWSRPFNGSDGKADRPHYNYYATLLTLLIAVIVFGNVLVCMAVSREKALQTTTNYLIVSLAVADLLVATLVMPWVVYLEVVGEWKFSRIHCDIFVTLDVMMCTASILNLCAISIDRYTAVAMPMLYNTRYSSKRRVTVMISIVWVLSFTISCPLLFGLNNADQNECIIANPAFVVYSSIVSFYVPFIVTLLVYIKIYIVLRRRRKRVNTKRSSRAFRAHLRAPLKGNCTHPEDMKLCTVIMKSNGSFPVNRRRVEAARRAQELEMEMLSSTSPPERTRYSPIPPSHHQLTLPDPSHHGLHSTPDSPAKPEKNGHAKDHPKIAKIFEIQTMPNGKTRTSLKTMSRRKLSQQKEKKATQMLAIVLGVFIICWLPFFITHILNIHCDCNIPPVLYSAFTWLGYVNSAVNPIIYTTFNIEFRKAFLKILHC

Row | Compound | Potency | activity change, negative = inhibition
1 | CC(CCO)CC(C)(C)C (stereo not given) | inactive | 
2 | CC(C)[C@@H]1CC[C@@H](C)C[C@H]1O | inactive | 
3 | CCCCCCCC/C=C\CCCCCCCC(=O)O | inactive | 
4 | O=[N+]([O-])C(CO)(CO)CO | inactive | 
5 | Cc1nnc(NS(=O)(=O)c2ccc(N)cc2)s1 | inactive | 
6 | C=C(C)C(=O)OCCCCCC | inactive | 
7 | C/C=C/C(=O)N(CC)c1ccccc1C | inactive | 
8 | CC(C)(N)CO | inactive | 
9 | O=C(O)c1ccc(S(=O)(=O)N(Cl)Cl)cc1 | inactive | 
10 | CC(C)OB(OC(C)C)OC(C)C | inactive | 
11 | CC1=C(C)S(=O)(=O)CCS1(=O)=O | inactive | 
12 | COc1ccc([C@@H]2CC(=O)c3c(O)cc(O[C@@H]4O[C@H](CO[C@@H]5O[C@@H](C)[C@H](O)[C@@H](O)[C@H]5O)[C@@H](O)[C@H](O)[C@H]4O)cc3O2)cc1OC | inactive | 
13 | Cc1cc(=O)[nH]c(C(C)C)n1 | inactive | 
14 | CC(=O)Oc1ccccc1C(=O)O | inactive | 
15 | CCOCC(=O)O | inactive | 
16 | C#C[C@]1(O)CC[C@H]2[C@@H]3CCC4=CC(=O)CC[C@@H]4[C@H]3CC[C@@]21CC | inactive | 
17 | CCc1cccc(O)c1 | inactive | 
18 | CCCNC(=O)NS(=O)(=O)c1ccc(Cl)cc1 | inactive | 
19 | CC(O)C(=O)O (stereo not given) | inactive | 
20 | OC1CCCCC1 | inactive | 

Row | Compound | Potency | activity change, negative = inhibition
21 | O=C(O)[C@H](O)[C@@H](O)[C@H](O)[C@H](O)CO | inactive | 
22 | Cn1cc[nH]c1=S | inactive | 
23 | CC1=CC(=O)CC(C)(C)C1 | inactive | 
24 | COC(=O)c1cccnc1 | inactive | 
25 | Oc1ccc(O)cc1 |  | 0.761% [at 42.5 µM] (inactive)
26 | COCC(C)N (stereo not given) | inactive | 
27 | CCCC(C)=O | inactive | 
28 | COCCc1ccc(OCC(O)CNC(C)C)cc1 (stereo not given) | inactive | 
29 | Cc1cn([C@H]2C=C[C@@H](CO)O2)c(=O)[nH]c1=O | inactive | 
30 | CC(C)CCCCCCCOC(=O)CCCCC(=O)OCCCCCCCC(C)C | inactive | 
31 | Cc1ccc(O)c(-n2nc3ccccc3n2)c1 | inactive | 
32 | Cc1cccc(C(=O)O)c1 | inactive | 
33 | CC(=O)OCC(COC(C)=O)OC(C)=O | inactive | 
34 | O=[N+]([O-])c1cccc(Cl)c1 | inactive | 
35 | CC(=O)c1ccccc1 | inactive | 
36 | CC[C@H](C)C(=O)O[C@H]1C[C@@H](C)C=C2C=C[C@H](C)[C@H](CC[C@@H]3C[C@@H](O)CC(=O)O3)[C@H]21 | inactive | 
37 | OCc1cccc(Oc2ccccc2)c1 | inactive | 
38 | CN1CCC[C@H]1c1cccnc1 | inactive | 
39 | CC1(C)OC(=O)NC1=O |  | 3.12% (inactive)
40 | CN/C(=C\[N+](=O)[O-])NCCSCc1csc(CN(C)C)n1 | inactive | 
